# A selection: hits, their analogues and other compounds. The true share with any hit is near 3%.
# KLF5 inhibitor – suppresses KLF5 promoter-driven expression. hit rate 0.23% among 290,000. inhibition, % at 5 µM. DLD-1 KLF5 promoter-luciferase reporter, luminescence;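 active = inhibition above a per-plate limit of that plate's mean compound inhibition plus 3 SD, cut at about 60% in these data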;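 note: 0% = DMSO wells and 100% = LY294002 at 200 µM; higher means less KLF5 promoter-driven luciferase light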
# CSC inhib – blocks cancer stem cells | hit rate 1.1% among 300,000 | AID 2717 | cancer stem cell-like cells viability, luminescence | inhibition, % at 7.5 µM; in the data active = inhibition above about 75%; inconclusive = no clear call, values can overlap the other calls; tested in HMLE shEcad cells
# aSyn UTR inh – 5' untranslated region of α-synuclein, MLPCN primary screen; alpha-synuclein 5'UTR reporter, inhibitor activity; hit rate 0.82% among 300,000; inhibition, % (tested at 7.5 µM); AID 1813; in the data active = inhibition above about 60%; inconclusive = no clear call, values can overlap the other calls;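 note: H4 neuroglioblastoma cells stably carrying SNCA 5'UTR luciferase fusion; 0% = DMSO wells and 100% = positive control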
# IEC-6 cytotox – kills IEC-6 intestinal cells in KLF5 counter-screen; IEC-6 cytotoxicity, luminescence viability; inhibition, % at 5 µM; AID 1825; hit rate 0.78% among 290,000; in the data active = inhibition above about 22%;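 note: 0% = plate median of test compound wells and 100% = cytotoxic reference compound wells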
# SKKanGAS inh – blocks kanamycin growth of S. pyogenes SKKanGAS strain; BacTiter-Glo, 6 h; inhibition, % at 7.5 µM; hit rate 1.3% among 300,000; AID 1662;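 active = mean replicate score, as percent of positive control median, at least 50; inconclusive = mean below 50 but one replicate at or above 50; inactive = mean and every replicate below 50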;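 note: strain carries kanamycin resistance gene driven by streptokinase promoter and grows in 40 µg/ml kanamycin; loss of luminescence reflects streptokinase promoter inhibition or plain growth inhibition; 0% = median of DMSO wells and 100% = positive control at its reference dose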
# The depositor's hits bear a star; ? = inconclusive; . = not tested or not shown.
SMILES,KLF5 inhibitor,CSC inhib,aSyn UTR inh,IEC-6 cytotox,SKKanGAS inh
CCCCCn1c(=O)c(C(=O)Nc2cc(C)ccn2)c(O)c2ccccc21,8,30,25,-2,3
C=C1C(=O)O[C@@H]2C[C@@H](C)[C@@H]3C=CC(=O)[C@@]3(C)[C@@H](OC(=O)CC(=O)O[C@H]3[C@@H]4C(=C)C(=O)O[C@@H]4C[C@@H](C)[C@@H]4C=CC(=O)[C@]43C)[C@H]12,.,122*,116*,.,-9
COC(=O)C1=C(c2ccc(F)cc2F)C[C@@H]2CC[C@H]1N2C(=O)NCc1ccc(C(F)(F)F)cc1,.,17,.,.,.
O=C(N/N=C/c1c(O)n(CCC2=CCCCC2)c(=O)[nH]c1=O)c1ccccc1,-26,16,8,1,62*
CCCCn1c(=O)c(C(=O)Nc2ccccc2S(N)(=O)=O)c(O)c2ccccc21,-15,41,-41,1,5
CC1Oc2cc3c(-c4c(O)cc(O)c5c(O)c6c(cc45)OC(C)C(C)C6=O)c(O)cc(O)c3c(O)c2C(=O)C1C (centres undefined),30,-3,87*,-9,107*
CN(C)C1C(=O)C(C(N)=O)=C(O)C2(O)C(=O)C3=C(O)c4c(O)cccc4C(C)(O)C3C(O)C12 (centres undefined),-11,0,20,-6,105*
C=C1C(=O)O[C@H]2[C@H]1[C@H](OC(=O)CC(=O)O[C@@H]1C[C@@H](C)[C@@H]3C=CC(=O)[C@@]3(C)[C@H]3OC(=O)C(=C)[C@H]13)C[C@@H](C)[C@H]1C=CC(=O)[C@]12C,.,-11,11,.,1
C/C(=N\N1CCCCCC1)c1c(O)n(-c2ccccc2C)c(=O)[nH]c1=O,1,-5,20,-2,-1
CCCCn1c(O)c(/C=N/NC(=O)c2ccncc2)c(=O)[nH]c1=S,-13,3,0,-9,106*
O=C(N/N=C/c1c(O)n(Cc2ccc(F)cc2)c(=O)[nH]c1=O)c1ccccc1,-103,1,-28,4,13
N#CC[N+]1(CCCNP2(=O)C=C(c3ccccc3)OC(c3ccccc3)=C2)CCOCC1,-4,-7,0,-5,1
Oc1cccc2cccnc12,30,-4,-6,37*,94*
Cc1nn(CC(C)C)c(Cl)c1C(=O)O,-7,-22,9,-4,-3
COC(=O)C1=C(c2cccc(OCc3ccccc3)c2)C[C@@H]2CC[C@H]1N2C(=O)NCc1cc(C)oc1C(F)(F)F,.,30,.,.,.
Cc1ccc(-c2cc(-c3ccc(C)cc3)[n+](-c3ccc(C(=O)O)cc3)c(-c3ccc(C)cc3)c2)cc1,.,-7,-16,.,0
Cc1cccc(C)c1OP(N)(=O)OCC(F)(F)F (centres undefined),-7,-1,9,-8,1
CCCCCCn1c(O)c(C=NCCN2CCOCC2)c(=O)[nH]c1=O,-19,3,-9,8,4
O=C(CCc1ccc(O)cc1)N1C[C@H]2C[C@@H](C1)c1cccc(=O)n1C2,-4,-10,6,4,-5
C[C@]12CCC3C(CC[C@H]4C[C@@H](O)CC[C@]34C)[C@H]1C=CC2=O (some centres undefined),.,9,.,.,.
O=[N+]([O-])c1ccc(Cl)c([N+](=O)[O-])c1,.,102*,.,.,.
CCCCn1c(=O)c(C(=O)NCc2ccncc2)c(O)c2ccccc21,7,16,26,-1,58*
CCCCCn1c(=O)c(C(=O)Nc2cnccn2)c(O)c2ccccc21,-9,0,98*,-2,81*
COc1ccc(-c2nn(CCC#N)cc2C(=O)Nc2cccc([N+](=O)[O-])c2)cc1OC,-48,-10,-9,-2,4
CC12CC[C@H]3[C@@H](CCC4(O)C[C@H](O)CCC34/C=N/NC(=O)Cc3ccccc3)C1(O)CCC2C1=CC(=O)OC1 (some centres undefined),10,8,25,-1,8
SMILES,KLF5 inhibitor,CSC inhib,aSyn UTR inh,IEC-6 cytotox,SKKanGAS inh
CCCCCCOc1ccc(CN2CCN(CCO)CC2)cc1,-52,83*,15,-4,-2
C=C1C(=O)O[C@@H]2C[C@@H](C)[C@@H]3C4OC4C(=O)[C@@]3(C)[C@@H](O)[C@H]12 (some centres undefined),.,75*,-221,.,-5
CNc1ccc2oc(C[C@H]3O[C@@]4(CC[C@H]3C)O[C@H]([C@H](C)C(=O)c3ccc[nH]3)[C@H](C)C[C@H]4C)nc2c1C(=O)O,.,106*,117*,.,107*
Cc1cc(OCCN2CC2)c2ccccc2n1,-16,8,-73,1,1
Oc1c(Br)c(Br)c(Br)c(Br)c1Br,.,101*,.,.,.
CCOC(=O)c1c(N)n(CCCOC(=O)c2ccco2)c2nc3ccccc3nc12,-1,20,114*,0,8
CCCCCCCn1c(=O)c(C(=O)Nc2cnccn2)c(O)c2ccccc21,-36,70,44,4,60*
CCCCn1c(=O)c(C(=O)NCc2ccccc2Cl)c(O)c2ccccc21,5,53,-7,-1,50*
COC(=O)C1CN(C#N)N(c2ccc(Cl)cc2)C12c1ccccc1-c1ccccc12 (centres undefined),18,-11,112*,46*,67*
CCCCCn1c(=O)c(C(=O)NCc2ccc(Cl)cc2)c(O)c2ccccc21,-16,67,31,-3,17
O=C(O)c1sc2cc(Cl)ccc2c1Cl,8,-6,-11,-5,1
O=C(/C=C/c1ccc2c(c1)OCO2)c1c(O)n(CCC2=CCCCC2)c(=O)[nH]c1=O,1,84*,.,-4,.
CCCNC(=O)N1[C@H]2CC[C@@H]1C(C(=O)OC)=C(c1ccc(OC)c(OC)c1)C2,.,-16,.,.,.
COc1ccc(C2(c3cccc(O)c3OC)CCN(C(C)=O)CC2)cc1O,.,-4,-3,.,2
O=c1[nH]c(=O)n(CCC2=CCCCC2)c(O)c1C=Nc1cccc(F)c1,4,-11,16,-4,7
C[C@H]1C/C=C/[C@H]2[C@H](O)[C@H](C)[C@@](C)(O)[C@H]3[C@H](Cc4ccccc4)NC(=O)[C@]32[C@H](O)/C=C/[C@](C)(O)C1,.,-3,24,.,5
O=C(/C=C/c1c[nH]c2ccccc12)c1c(O)n(CCc2ccccc2)c(=O)[nH]c1=O,16,16,26,1,85*
Nc1ccccc1N=Cc1c(O)n(CCC2=CCCCC2)c(=O)[nH]c1=O,-65,96*,32,4,13
C=C(C=O)C[C@@H]1C[C@H](O)C2OC3C[C@]4(C)OC5/C=C\CC6OC7C(CC=CCC6OC5CCCC4OC3CC2O1)OC1CC2OC3CC(=O)OC3C[C@@H](C)C[C@@]2(C)OC1C[C@@H]7C (some centres undefined),.,104*,113*,.,16
CC(=O)O[C@@H]1/C=C/[C@](C)(O)C[C@@H](C)C/C=C/[C@H]2[C@H](O)C(C)=C(C)[C@H]3[C@H](Cc4ccccc4)NC(=O)[C@@]123,.,4,117*,.,-2
CCCCn1c(=O)c(C(=O)NCc2ccccc2)c(O)c2ccccc21,5,?,18,0,76*
COc1ccc(NC(=O)c2cn(CCC#N)nc2-c2cccc(Br)c2)cc1,-24,-14,-1,0,3
COC(=O)C1=C(c2cccc(OC)c2OC)C[C@@H]2CC[C@H]1N2C(=O)NCc1ccc(C(F)(F)F)cc1,.,-10,17,.,2
CN1CCC(O)(c2cccs2)C(C(=O)c2cccs2)C1 (centres undefined),-5,12,8,5,-2
